Results filed as inconclusive are left out. Active and inactive are the calls of the source. Calls follow the shape of the dose curve; as a rule, active = well fitted inhibition curve with a large enough effect; inconclusive = small, poorly fitted or top-dose-only effect; inactive = no such curve, though single readings can be large or run the other way.
Experiment: HTS Assay for Allosteric Antagonists of the Human D2 Dopamine Receptor: Hit Validation in HTRF (AID 624455);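 also: stable D1 dopamine receptor cell line scored for blocking the D1 response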
Conditions: Cells stably expressing D1 dopamine receptor, inhibition mode; series mostly up to 46.1 µM; activity, negative = inhibition: at the top concentration
Source text: Dopamine receptors (DARs) are involved in the etiology and/or therapy of a number of neuropsychiatric and endocrine disorders. For instance, all receptor-based antiparkinsonian drugs work via stimulating the D2 DAR subtype whereas all FDA-approved antipsychotic agents are antagonists of this receptor. […] There are three different types of allosteric modulators that we are seeking, two of which will stimulate or augment receptor signaling, allosteric agonists and potentiators, while the third, allosteric antagonists, will attenuate receptor signaling. The present primary screening assay measures compound antagonism after an EC80 addition of dopamine by tracking calcium flux in a […], inducible Hek293 Trex D2 cell line. This assay measures activity of the hits in the D1 HTRF assay.
NIH Chemical Genomics Center [NCGC]
NIH Molecular Libraries Probe Centers Network [MLPCN]
Assay Submitter (PI): David Sibley
Cells stably expressing the D1 dopamine receptor will be run in an HTRF assay and compounds will be examined for the ability to inhibit the D1 mediated response.
% is scaled to controls: 0 for no effect and ±100 for the full control effect.

SMILES	activity, negative = inhibition	Potency
CCC1(C)CC(=O)NC1=O (stereo not given)	-1.88% (inactive)	–
CN(C)c1nc(N(C)C)nc(N(C)C)n1	-3.6% (inactive)	–
COc1ccccc1OCC(O)CN1CCN(CC(=O)Nc2c(C)cccc2C)CC1 (stereo not given)	-4.21% (inactive)	–
CS(=O)(=O)Nc1ccc([N+](=O)[O-])cc1Oc1ccccc1	6.56% (inactive)	–
COc1ccc(CCN(C)CCCC(C#N)(c2ccc(OC)c(OC)c2)C(C)C)cc1OC (stereo not given)	-0.295% (inactive)	–
CC12CC3CC(C)(C1)CC(N)(C3)C2	12.9% (inactive)	–
CCc1cccc2c3c([nH]c12)C(CC)(CC(=O)O)OCC3 (stereo not given)	-3.77% (inactive)	–
CC(C(=O)O)c1cccc(C(=O)c2ccccc2)c1 (stereo not given)	1.12% (inactive)	–
NC12CC3CC(CC(C3)C1)C2	-8.52% (inactive)	–
CCOC(=O)Nc1ccc(NCc2ccc(F)cc2)nc1N	5.79% (inactive)	–
CNCCCC12CCC(c3ccccc31)c1ccccc12	3.07% (inactive)	–
O=c1[nH]cc(F)c(=O)[nH]1	1.75% (inactive)	–
CN1CCN(CCCN2c3ccccc3Sc3ccc(Cl)cc32)CC1	6.59% (inactive)	–
CCOC(=O)C(C)(C)Oc1ccc(Cl)cc1	3.49% (inactive)	–
COc1nc(C)nc(Cl)c1NC1=NCCN1	-1.19% (inactive)	–
COc1ccccc1OCCNCC(O)COc1cccc2[nH]c3ccccc3c12 (stereo not given)	-14.7% (inactive)	–
NS(=O)(=O)c1cc2c(cc1Cl)NCNS2(=O)=O	-3.47% (inactive)	–
N[C@@H](Cc1c[nH]c2ccc(O)cc12)C(=O)O	11.7% (inactive)	–
Cc1cc(C(C)(C)C)c(O)c(C)c1CC1=NCCN1	-10.8% (inactive)	–
Clc1ccc2nsnc2c1NC1=NCCN1	-2.3% (inactive)	–

SMILES	activity, negative = inhibition	Potency
Cn1ccc2cc3c(cc21)CCN3C(=O)Nc1cccnc1	9.51% (inactive)	–
CC1COc2c(N3CCN(C)CC3)c(F)cc3c(=O)c(C(=O)O)cn1c23 (stereo not given)	-4.43% (inactive)	–
COc1cc2nc(N3CCN(C(=O)C4COc5ccccc5O4)CC3)nc(N)c2cc1OC (stereo not given)	-1.16% (inactive)	–
CN1C2CCC1CC(OC(=O)C(CO)c1ccccc1)C2 (stereo not given)	–	inactive
O=c1c(O)c(-c2ccc(O)c(O)c2)oc2cc(O)cc(O)c12	2.57% (inactive)	–
NC(=O)NO	-4.32% (inactive)	–
Nc1nc2c(ncn2COC(CO)CO)c(=O)[nH]1	4.48% (inactive)	–
CC(C)NCC(O)COc1ccc(CCOCC2CC2)cc1 (stereo not given)	-15.7% (inactive)	–
Cn1cnc2c1c(=O)[nH]c(=O)n2C	-4.71% (inactive)	–
NC(CO)C(=O)NNCc1ccc(O)c(O)c1O (stereo not given)	-5.59% (inactive)	–
OCCN1CCN(CCCN2c3ccccc3Sc3ccc(C(F)(F)F)cc32)CC1	3.7% (inactive)	–
Nc1c2c(nc3ccccc13)CCCC2	1.33% (inactive)	–
CCC1(c2ccccc2)C(=O)NCNC1=O	27.4% (inactive)	–
Fc1ccc([C@@H]2CCNC[C@H]2COc2ccc3c(c2)OCO3)cc1	-4.38% (inactive)	–
CN1CCN2c3ccccc3Cc3ccccc3C2C1 (stereo not given)	4.73% (inactive)	–
O=C(C1CCCCC1)N1CC(=O)N2CCc3ccccc3C2C1 (stereo not given)	8.22% (inactive)	–
Cc1cn([C@H]2C[C@H](N=[N+]=[N-])[C@@H](CO)O2)c(=O)[nH]c1=O	-5.68% (inactive)	–
CCN1CCCC1CNC(=O)c1cc(S(=O)(=O)CC)c(N)cc1OC (stereo not given)	0.153% (inactive)	–
CC#C[C@]1(O)CC[C@H]2[C@@H]3CCC4=CC(=O)CCC4=C3[C@@H](c3ccc(N(C)C)cc3)C[C@@]21C	17.7% (inactive)	–
CN(C)CCCN1c2ccccc2CCc2ccc(Cl)cc21	10.1% (inactive)	–

— PubChem BioAssay (NCATS)
